Among the data in ChEMBL document CHEMBL4513151, “CO-ADD screening of Institut Català d'Investigació Química (Spain) compounds” are Inhibition values, retold here.

The test system of one experiment is Klebsiella pneumoniae. Particulars: Concentration 32 ug.mL-1; ASSAY_TEST Inhibition of Bacterial Growth; detection method Absorption (OD600); MEDIA CAMHB; plate type 384well; NBS; CORNING #3640; time 18 hr, 32 ug/mL.
Another experiment relates to Cryptococcus neoformans. To be noted: Concentration 32 ug.mL-1; ASSAY_TEST Inhibition of Fungal Growth; detection method Resazurin; Absorption (OD600-OD570); plate type 384well; NBS; CORNING #3640; 32 ug/mL. A general note: Alamar Blue is a resazurin reagent that responds to reducing activity.

Where “and” joins values, the source holds several entries; their conditions need not be identical. Equal entries are not always repeated. Measured potencies and affinities stand elsewhere.

Take `C[C@]12CC[C@@](c3ccc(C(F)(F)F)cc3)(O1)[C@H]1C=C[C@H](OC(=O)c3ccccc3)[C@H]12`: the Inhibition in the experiment with Klebsiella pneumoniae was 10.18% and 19.4%.

`C[C@]12CC[C@@](C3CC3)(O1)[C@H]1C=C[C@H](OC(=O)c3ccccc3)[C@H]12`: the Inhibition in the experiment with Klebsiella pneumoniae was 19.23% and 15.4%.

In the case of `C[C@]12CC[C@@](c3ccccc3)(O1)[C@H]1C=C[C@H](OC(=O)c3ccccc3)[C@H]12`, the Inhibition in the experiment on Cryptococcus neoformans was -55.26% and -63.64%.

Broadly, the Inhibition is the drop in the measured response relative to a control, in per cent.
